Assay outcomes as filed in PubChem.
Shown are actives, neighbours in structure and some others; about 3% of the full set was active somewhere.
SENP8 block-1: blocks human SENP8 cleavage of Nedd8 substrate; Q96LD8; recombinant SENP8, Nedd8 substrate fluorescence; inhibition, % at 20 µM; 360,000 compounds, 0.64% hits; AID 602440; in the data active = inhibition mostly above about 40%, no sharp cut-off; inactive = mostly below about 27%
Target sequence (Q96LD8 whole entry, looked up): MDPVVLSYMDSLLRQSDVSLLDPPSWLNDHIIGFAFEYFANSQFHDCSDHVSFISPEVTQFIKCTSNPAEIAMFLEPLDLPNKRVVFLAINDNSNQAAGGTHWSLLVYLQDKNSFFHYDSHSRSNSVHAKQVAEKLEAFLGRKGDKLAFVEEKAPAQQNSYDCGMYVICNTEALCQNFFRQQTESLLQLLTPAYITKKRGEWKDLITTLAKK
SENP7 inh: blocks the human protease SENP7; Q9BQF6; recombinant SENP7, Z-RLRGG-aminoluciferin luminescence, 40 min; inhibition, % at 5 µM; 330,000 compounds, 1.5% hits;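 active = inhibition above about 50% at the single test dose, limit read from the data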;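 also: plate controls were DMSO with enzyme for no effect and no enzyme buffer wells for full effect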
Target sequence (Q9BQF6 706-1050 limits assumed): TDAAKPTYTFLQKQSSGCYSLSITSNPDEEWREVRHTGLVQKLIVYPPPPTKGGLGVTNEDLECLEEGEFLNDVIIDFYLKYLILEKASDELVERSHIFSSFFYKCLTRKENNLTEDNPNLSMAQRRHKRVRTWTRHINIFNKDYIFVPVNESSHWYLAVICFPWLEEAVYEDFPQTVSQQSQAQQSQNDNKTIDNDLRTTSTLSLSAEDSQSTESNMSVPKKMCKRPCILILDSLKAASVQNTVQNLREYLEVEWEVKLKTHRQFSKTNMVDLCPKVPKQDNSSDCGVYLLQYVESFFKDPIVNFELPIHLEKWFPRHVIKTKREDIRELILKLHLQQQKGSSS
SENP8 block-2: blocks the human protease SENP8 | Q96LD8 | 330,000 compounds, 1.2% hits | purified SENP8, Z-RLRGG-aminoluciferin cleavage, luminescence | inhibition, % at 10 µM; in the data active = inhibition above about 50%
TRAIL sens C8: sensitizes caspase-8 expressing cells to TRAIL; NB7+C8 cells + TRAIL, ATPlite viability luminescence; inhibition (viability loss, TRAIL sensitization), % at 10 µM; 360,000 compounds, 1% hits; AID 624354;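 active = compounds causing at least 50% loss of cell viability in the single-dose screen, relative to plate controls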
SENP6 block: SENP6 protease inhibition; Q9GZR1; Recombinant SENP6 catalytic domain, aminoluciferin luminescence; inhibition, % at 10 µM; 330,000 compounds, 1.8% hits;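 active = inhibition above about 50% at the single tested dose, limit read from the data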;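 also: plate controls were DMSO wells with enzyme for no effect and DMSO wells lacking enzyme for full effect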
PPC-1+TRAIL kill: kills PPC-1 cancer cells in the presence of TRAIL; cell killing (% activity), % at 4 µM or 5 µM; 220,000 compounds, 0.41% hits; PPC-1 cells + TRAIL, ATPLite viability luminescence;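 active = cell killing above 50% in the first pass at 4 µM, then a duplicate retest at 5 µM averaging 50% or more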;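 also: plate controls were cells with TRAIL plus DMSO for no effect and medium-only wells lacking cells for full effect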
SENP8 inh conf: SENP8 (human) inhibition, single concentration confirmation. shares compounds with SENP8 block-1. purified SENP8, Nedd8-AMC/pro-Nedd8 cleavage fluorescence, 30 min. inhibition, % at 25 µM. 1,400 compounds, 15% hits; in the data active = inhibition mostly above about 39%, no sharp cut-off; inactive = mostly below about 34%
An asterisk follows results filed as active; . = no result shown.

SMILES | SENP8 block-1 | SENP7 inh | SENP8 block-2 | TRAIL sens C8 | SENP6 block | PPC-1+TRAIL kill | SENP8 inh conf
CSc1ncccc1C(=O)N1CCCC(C(=O)c2cc(F)ccc2F)C1 (centres undefined) | 57* | 0 | 1 | 2 | -4 | -4 | 10
CC1Sc2ccc(S(=O)(=O)CCC(=O)N3CCN(c4ccccc4F)CC3)cc2NC1=O (centres undefined) | 11 | -4 | 1 | 3 | -9 | . | .
CC(=O)c1cccc(NC(=O)N2CCCC2C(=O)Nc2cccc(C)c2)c1 (centres undefined) | 42* | -3 | -8 | -5 | -8 | -3 | -20
CSc1cccc(NC(=O)C(=O)NCc2ccccc2)c1 | 21 | -2 | -3 | 6 | -14 | 6 | .
Cc1sc2ncnc(N/N=C/c3ccc(O)cc3)c2c1C | 8 | 3 | -9 | 22 | -7 | 11 | .
COC(=O)c1c(C(=O)OC)c(-c2cccc(Cl)c2)n2c1CS(=O)C2 (centres undefined) | 2 | -5 | 3 | 6 | 18 | -5 | .
CCOc1ccc(CCNC(=O)CS(=O)Cc2nc(-c3ccccc3C)oc2C)cc1OCC (centres undefined) | 2 | -3 | 0 | 3 | -13 | . | .
Cc1c(-c2ccncc2)oc2ccc(Br)cc2c1=O | . | 1 | 11 | . | 11 | 8 | .
O=C(Nc1nc(OCCN2CCCC2=O)cnc1/C=C\c1ccccc1)c1cc2ccccc2s1 | -140 | . | . | -7 | . | . | .
CC(C)C[C@H]1CN(CCCC[C@@H]2CNC(=O)C(=O)N2Cc2ccccc2)C(=O)C(=O)N1Cc1ccccc1 | 2 | . | . | -1 | . | . | .
NNC(=O)CCC(=O)Nc1ccccc1 | 9 | -2 | -10 | -1 | -10 | 2 | .
COc1cccc(-c2oc3c(c2-c2ccc(Br)nc2)C(O)CCC3)c1 (centres undefined) | -92 | . | . | -7 | . | . | .
O=C(CC(c1ccccc1)c1ccccc1)NCc1cccnc1 | 41* | 0 | 1 | 2 | -1 | 15 | 13
CC(=O)NS(=O)(=O)c1ccc(Nc2ccc([N+](=O)[O-])c3nonc23)cc1 | 24* | 4 | 0 | 7 | 6 | 32 | 26
CCN(CC)S(=O)(=O)c1cccc(C(=O)NCCCn2ccnc2)c1 | 42* | -4 | 0 | 35 | 3 | 2 | 17
CCOc1ccccc1N=Nc1c(C)[nH]n(C(N)=S)c1=O | 29 | -8 | -3 | 7 | -15 | . | .
Cc1cc(C)c2c(c1)/C(=N/Nc1ccc(S(N)(=O)=O)cc1[N+](=O)[O-])CCC2 | 53* | 9 | 3 | 2 | -3 | 8 | -3
CC1=NN(c2ccccc2)C(=O)C1C(=O)c1cc([N+](=O)[O-])cc([N+](=O)[O-])c1 (centres undefined) | 51* | -10 | -6 | -1 | 17 | 9 | -5
Cc1cccc(-c2cc3nc(C)cc(N4CC(C)CC(C)C4)n3n2)c1 (centres undefined) | -221 | -9 | -6 | -2 | -15 | 0 | .
O=S(=O)(NC1CCCCC1N1CCC(O)CC1)c1ccccc1 (centres undefined) | 10 | 2 | 0 | 4 | -5 | . | .
O=C(c1ccc(N2CCCC2)c([N+](=O)[O-])c1)N1CCc2ccccc2C1 | 50* | -3 | -4 | 0 | 4 | . | 13
CC1=NN(c2ccccc2C)C(=O)C1 | 51* | . | . | 8 | . | . | 22
CC(=O)/C(=N/Nc1ccc([N+](=O)[O-])cc1)N1CCCc2ccccc21 | 47* | -8 | -7 | 15 | -13 | 19 | -11
Cc1ccccc1NC(=O)c1ccc2ccccc2c1 | -2 | 32 | 4 | 4 | 25 | . | .
O=c1[nH]cc(N(CCO)CCO)c(=O)[nH]1 | 25 | 5 | -6 | -19 | -13 | -14 | .
SMILES | SENP8 block-1 | SENP7 inh | SENP8 block-2 | TRAIL sens C8 | SENP6 block | PPC-1+TRAIL kill | SENP8 inh conf
Cc1cc(=O)n(-c2ccc(O)cc2)[nH]1 | 79* | 6 | -7 | -1 | -7 | 8 | 38*
O=C(CN1CCc2ccccc2C1)N1CCN(S(=O)(=O)c2ccccc2)CC1 | 46* | 0 | 5 | -11 | 0 | 6 | 6
O=C(O)CCCCCNS(=O)(=O)c1ccc(Cl)cc1 | 12 | -5 | 8 | -3 | 11 | 9 | .
Cc1ccc(S(=O)(=O)N2C[C@H]3[C@H]4C(=O)N(c5ccccc5)C(=O)[C@H]4CC(=O)[C@H]3[C@@H]2c2ccccc2F)cc1 | 50* | . | . | -8 | . | . | 23
CN(C)CCCNc1nc2cc(-c3cnn(C)c3)sc2c(=O)n1C | -50 | . | . | -14 | . | . | .
C#CCN(C[C@@H]1[C@@H](OC(=O)NC2CCCC2)[C@@H](OC(=O)NC2CCCC2)Cn2c(=O)ccc(=O)n21)S(=O)(=O)c1ccc(C)cc1 | 6 | . | . | 48 | . | . | .
O=C(N/N=C/c1ccccn1)c1cccc(S(=O)(=O)N2CCCC2)c1 | 45* | -2 | 1 | 13 | 5 | 8 | 16
CC(NC(=O)[C@H](NC(=O)[C@@H]1Cc2ccccc2CN1)c1ccccc1)c1ccccc1 (some centres undefined) | 41* | 2 | 4 | 0 | -5 | . | 9
COc1ccc(-n2c(O)c(C=NCc3ccccn3)c3ccccc3c2=O)c(OC)c1 | 41* | 6 | -4 | -11 | -13 | 2 | 27
CC1(C)N=C(N)N=C(N)N1c1cccc(CN)c1 | 11 | -1 | -13 | -17 | -55 | -10 | .
COc1ccc(C2CC(=O)c3c(O)cc(O)cc3O2)cc1O (centres undefined) | 41* | . | . | -13 | . | . | 8
COc1ccc(S(=O)(=O)N2CCC(C(=O)N3CCN(c4ccccc4OC)CC3)CC2)cc1 | 43* | -4 | 0 | 2 | -2 | -3 | 4
CCOc1ccc(OCC)c(NC(=O)CN2CCN(CC(=O)NC(C)C)CC2)c1 | 5 | -10 | -8 | 4 | -10 | . | .
Cc1ccc(OC(C)C(=O)N(Cc2cccs2)C2CCS(=O)(=O)C2)cc1C (centres undefined) | 41* | 6 | -11 | -12 | 5 | 8 | 8
COC(=O)N/N=C1/C/C(=N\NC(=O)OC)c2ccccc21 | 81* | 15 | 18 | -10 | 16 | 9 | 96*
O=C(NC1CCCCC1)Oc1ccccc1 | 40* | -9 | -11 | -1 | -7 | 16 | 10
Cc1cc(C)c(NC(=S)NC(CO)(CO)CO)c(C)c1 | 9 | 2 | 8 | -9 | 0 | 11 | .
O=C(NC1CCCCC1)C(c1ccnc2ccccc12)N1CCc2ccccc2C1 (centres undefined) | 51* | . | . | 2 | . | . | 91*
O=c1[nH]c(CN2CCN(c3ccccn3)CC2)nc2c(Br)cc(Br)cc12 | 44* | -9 | -11 | 3 | -20 | 14 | 5
Cc1ccc(Cn2cc(/C=C/C(=O)O)c(-c3ccccc3)n2)cc1 | 43* | 3 | -6 | 22 | -34 | 12 | 9
Cc1ccc(C(=O)OCC(=O)Nc2ccc3c(c2)OCO3)o1 | 15 | -5 | -7 | -3 | 4 | -3 | .
C=CCn1ccc(=NC=C(C#N)C#N)c2ccccc21 | 45* | 7 | 1 | -5 | 4 | 4 | 21
Cc1nc2ccc(NC(=O)Cc3cccc(F)c3)cc2s1 | 4 | 0 | -13 | 3 | -13 | 3 | .
O=C1Cc2ccccc2C(=O)N1 | 81* | . | . | 2 | . | . | 84*
